Each structure is given as a SMILES string. Structures can show the parent of a compound that is named as a salt.

The assay relates to Danio rerio larvae (5 dpf). Description: startle (activity period 16 minus period 15, 20-s interval sound) minus DMSO control (percentage points); higher = stronger startle response than DMSO larvae. To be noted: 10 µM; exposure time: 3 h pre-incubation + 3 h imaging. The method, then:
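Wild-type 5 dpf zebrafish larvae (n=48 per drug, 96-well plates, 28.5 °C) were exposed to Tocris FDA-approved library compounds at 10 µM (0.1% DMSO) for 3 h before and 3 h during imaging. Images were taken every 6 s during visual and acoustic stimuli, and larvae were tracked with Z-LaP Tracker. Each measure is the treated-group mean minus the DMSO control mean (n=844), in percentage points. This mapping covers compounds with 5-character plate codes.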
For `NS(=O)(=O)c1cc2c(cc1Cl)NC(C1CC3C=CC1C3)NS2(=O)=O` (configuration not stated) [Cyclothiazide], the startle was found to be 1.22.

In the case of `O=C(O)C[C@H](O)C[C@H](O)/C=C/c1c(C2CC2)nc2ccccc2c1-c1ccc(F)cc1` [Pitavastatin calcium], the startle was 2.76.

With `COc1cc(N)c(Cl)cc1C(=O)NC1CCN(CCCOc2ccc(F)cc2)CC1OC` (configuration not stated) [Cisapride], the startle was -1.14.

As for `Clc1ccc2nsnc2c1NC1=NCCN1` [Tizanidine hydrochloride], the startle was -2.98.

For `CN(C)C(=N)NC(=N)N` [Metformin hydrochloride], the startle is -2.04.

Take `O=c1n(CCCN2CCN(c3cccc(Cl)c3)CC2)nc2ccccn12` [Trazodone hydrochloride]: the startle is 3.18.

As for `COc1cc([C@@H]2c3cc4c(cc3[C@@H](O[C@@H]3O[C@@H]5CO[C@@H](C)O[C@H]5[C@H](O)[C@H]3O)[C@H]3COC(=O)[C@H]23)OCO4)cc(OC)c1O` [Etoposide], the startle was -0.943.

Regarding `CCCC1O[C@@H]2C[C@H]3[C@@H]4CCC5=CC(=O)C=C[C@]5(C)[C@H]4[C@@H](O)C[C@]3(C)[C@]2(C(=O)CO)O1` (some centres not stated) [Budesonide], the startle was -5.13.

In the case of `CN(C)CCc1c[nH]c2ccc(C[C@H]3COC(=O)N3)cc12` [Zolmitriptan], the startle was found to be 2.75.

`C#CCN[C@@H]1CCc2ccccc21` [Rasagiline mesylate]: the startle was 3.19.

As to `CNC(=O)c1cc(Oc2ccc(NC(=O)Nc3ccc(Cl)c(C(F)(F)F)c3)cc2)ccn1` [Sorafenib], the startle was -3.34.

With `OCCN1C[C@H](O)[C@@H](O)[C@H](O)[C@H]1CO` [Miglitol], the startle is -0.148.

In the case of `N#Cc1ccc2[nH]cc(CCCCN3CCN(c4ccc5oc(C(N)=O)cc5c4)CC3)c2c1` [Vilazodone hydrochloride], the startle was -7.54.

Consider `CCCCCCCN(CC)CCCC(O)c1ccc(NS(C)(=O)=O)cc1` (configuration not stated) [Ibutilide hemifumarate], for which the startle was -4.59.

Regarding `Cc1cc2c(s1)Nc1ccccc1N=C2N1CCN(C)CC1` [Olanzapine], the startle was determined as 2.27.

For `CC(C)OC(=O)C(C)(C)Oc1ccc(C(=O)c2ccc(Cl)cc2)cc1` [Fenofibrate], the startle was -5.75.

With `N#C[C@@H]1C[C@@H]2C[C@@H]2N1C(=O)[C@@H](N)C12CC3CC(CC(O)(C3)C1)C2` [Saxagliptin hydrochloride], the startle is 4.83.

For the molecule `OC(c1cc(C(F)(F)F)nc2c(C(F)(F)F)cccc12)C1CCCCN1` (configuration not stated) [Mefloquine hydrochloride], the startle is -13.1.

On to `CC(C)COCC(CN(Cc1ccccc1)c1ccccc1)N1CCCC1` (configuration not stated) [Bepridil hydrochloride], for which the startle was -3.27.

Take `C[C@@H]1C[C@H]2[C@@H]3CCC4=CC(=O)C=C[C@]4(C)[C@@]3(F)[C@@H](O)C[C@]2(C)[C@@]1(O)C(=O)CO` [Dexamethasone]: the startle is -0.0968.

With `CC[C@H]1OC(=O)[C@H](C)[C@@H](O[C@H]2C[C@@](C)(OC)[C@@H](O)[C@H](C)O2)[C@H](C)[C@@H](O[C@@H]2O[C@H](C)C[C@H](N(C)C)[C@H]2O)[C@](C)(O)C[C@@H](C)CN(C)[C@H](C)[C@@H](O)[C@]1(C)O` [Azithromycin], the startle was determined as 2.55.

As to `C[C@H]1O[C@H](O[C@H]2[C@H](O)[C@@H](O)[C@@H](O[C@H]3[C@H](O)[C@@H](O)C(O)O[C@@H]3CO)O[C@@H]2CO)[C@H](O)[C@@H](O)[C@@H]1N[C@H]1C=C(CO)[C@@H](O)[C@H](O)[C@H]1O` (some centres not stated) [Acarbose], the startle is -7.07.

On to `CN[C@H]1CC[C@@H](c2ccc(Cl)c(Cl)c2)c2ccccc21` [Sertraline hydrochloride], for which the startle was 2.62.

On to `CNS(=O)(=O)Cc1ccc2[nH]cc(CCN(C)C)c2c1` [Sumatriptan succinate], for which the startle is 2.1.

As for `COc1ccccc1Oc1c(NS(=O)(=O)c2ccc(C(C)(C)C)cc2)nc(-c2ncccn2)nc1OCCO` [Bosentan], the startle was found to be 7.41.

Take `NC(=O)OCC(COC(N)=O)c1ccccc1` [Felbamate]: the startle worked out at 1.44.

As for `COCCc1ccc(OCC(O)CNC(C)C)cc1` (configuration not stated) [Metoprolol tartrate], the startle stood at 4.47.

`CCc1nc(N)nc(N)c1-c1ccc(Cl)cc1` [Pyrimethamine]: the startle came to 1.66.

As for `CC(=O)Nc1ccc(O)cc1` [Acetaminophen], the startle was 0.242.

For `CC(C)(C(=O)O)c1ccc(C(O)CCCN2CCC(C(O)(c3ccccc3)c3ccccc3)CC2)cc1` (configuration not stated) [Fexofenadine hydrochloride], the startle worked out at 3.14.

As to `CCCc1nn(C)c2c(=O)[nH]c(-c3cc(S(=O)(=O)N4CCN(C)CC4)ccc3OCC)nc12` [Sildenafil citrate], the startle is -1.15.

In the case of `COc1ccccc1OCC(O)CN1CCN(CC(=O)Nc2c(C)cccc2C)CC1` (configuration not stated) [Ranolazine dihydrochloride], the startle came out at 2.16.

On to `CNCc1ccc(-c2[nH]c3cc(F)cc4c3c2CCNC4=O)cc1` [Rucaparib camsylate], for which the startle was -4.48.

Turning to `O=C1CCc2ccc(OCCCCN3CCN(c4cccc(Cl)c4Cl)CC3)cc2N1` [Aripiprazole], the startle was -3.31.

Regarding `COc1cc2nccc(Oc3ccc(NC(=O)C4(C(=O)Nc5ccc(F)cc5)CC4)cc3)c2cc1OC`, the startle was -3.85.

`CC(=O)Oc1cc2c(s1)CCN(C(C(=O)C1CC1)c1ccccc1F)C2` (configuration not stated) [Prasugrel]: the startle was -11.4.

Regarding `OCc1cc(C(O)CNCCCCCCOCCCCc2ccccc2)ccc1O` (configuration not stated) [Salmeterol xinafoate], the startle is -4.63.

The record behind these values is the supplement of paper PMC9950053.
